Some test systems named below: CDK4-cyclinD3; CDK4; CDK5; CDK7; CDK8; CDK9; CDKL1; CDKL2; CDKL3; CDKL5; CHEK1; CHEK2; CIT; CLK1; CLK2; CLK3; CLK4; CSF1R-autoinhibited; CSF1R; CSK.
Holding throughout (details): concentration: 1 μM, replicates: in singlicate; n = 1
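Further: KINOMEscan kinase panel screen.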

With `CCc1nc(-c2cccc(C)c2)c(-c2ccnc(NCc3ccccc3)c2)s1`, the “%Inh” value in the assay with CDK4-cyclinD3 is 0%; in the assay on CDK4, 0%; with CDK5 it was 0%; in the assay on CDK7 it was 0%; in the assay on CDK8, 0%; with CDK9, 1%. In addition, the “%Inh” value with CDKL1 came out at 13%; with CDKL2 it was 0%; in the assay on CDKL3 it was 2%; in the assay on CDKL5 it was 0%; in the assay on CHEK1, 0%; in the assay on CHEK2, 10%. For the same molecule, the “%Inh” value was 29% in the assay on CIT; 0% with CLK1; 11% with CLK2; 0% in the assay with CLK3; 0% in the assay with CLK4; 0% in the assay with CSF1R-autoinhibited. Also, the “%Inh” value in the assay on CSF1R turned out to be 6%; with CSK, 0%.

With `Nc1nccc(-c2c(-c3ccc(F)cc3)ncn2C2CCN(CC(F)(F)F)CC2)n1` [SB-236560], the “%Inh” value in the assay on CDK4-cyclinD3 was determined as 97.9%; in the assay on CDK4, 52%; in the assay with CDK5, 0%; in the assay on CDK7, 10%; with CDK8, 70%; in the assay on CDK9, 0%. In addition, the “%Inh” value with CDKL1 is listed as 18%; with CDKL2, 11%; in the assay on CDKL3, 0%; in the assay on CDKL5 it was 0%; in the assay on CHEK1, 0%; in the assay on CHEK2, 38%. Further, the “%Inh” value is recorded as 66% with CIT; 0% in the assay with CLK1; 6% in the assay with CLK2; 17% in the assay on CLK3; 0% with CLK4; 68% in the assay on CSF1R-autoinhibited. In addition, the “%Inh” value in the assay on CSF1R and in the assay with CSK was 0% throughout.

In the case of `CNc1ncnc2[nH]ncc12` [SKF-18355], the “%Inh” value in the assay on CDK4-cyclinD3 is given as 0%; with CDK4, 17%; in the assay with CDK5, 0%; with CDK7, 0%; with CDK8, 0%; with CDK9, 0%. The “%Inh” value in the assay with CDKL1 was 8%; in the assay on CDKL2, 30%; with CDKL3, 19%; in the assay with CDKL5, 3%; in the assay on CHEK1 it was 0%; in the assay on CHEK2 it was 0%. Further, the “%Inh” value in the assay with CIT is listed as 9%; in the assay with CLK1 it was 19%; in the assay with CLK2, 8%; in the assay with CLK3 it was 9%; in the assay with CLK4 it was 0%; in the assay with CSF1R-autoinhibited, 0%. Moreover, the “%Inh” value in the assay with CSF1R and in the assay with CSK was 0% in each case.

With `Cc1c(Cn2c(C)nn3c(=O)cc(N4CCOC(C)C4)nc23)cccc1C(F)(F)F` (centres unmarked) [GSK2344444], the “%Inh” value is 0% in the assay on CDK4-cyclinD3; 25% in the assay on CDK4; 0% with CDK5; 0% in the assay with CDK7; 0% in the assay on CDK8; 2% in the assay with CDK9. In addition, the “%Inh” value was 0% in the assay on CDKL1; 4% with CDKL2; 0% with CDKL3; 0% in the assay on CDKL5; 10% in the assay with CHEK1; 0% with CHEK2. Besides, the “%Inh” value in the assay with CIT is reported as 9%; in the assay on CLK1 it was 29%; in the assay with CLK2 it was 0%; with CLK3 it was 0%; with CLK4 it was 13%; in the assay on CSF1R-autoinhibited, 0%. Also, the “%Inh” value with CSF1R and in the assay on CSK was 0% in each case.

On to `NS(=O)(=O)c1cccc(-c2ccc3ncc(N4CCOCC4)nc3c2)c1` [GSK1535721], for which the “%Inh” value is reported as 0% in the assay on CDK4-cyclinD3; 12% in the assay with CDK4; 0% with CDK5; 20% in the assay with CDK7; 31% in the assay on CDK8; 3% in the assay with CDK9. Also, the “%Inh” value in the assay on CDKL1 is listed as 15%; in the assay on CDKL2, 0%; with CDKL3 it was 0%; in the assay on CDKL5, 0%; in the assay on CHEK1, 0%; in the assay with CHEK2, 37%. The “%Inh” value with CIT was found to be 7%; in the assay with CLK1 it was 11%; in the assay on CLK2, 12%; in the assay with CLK3, 0%; in the assay on CLK4, 18%; with CSF1R-autoinhibited it was 8%. In addition, the “%Inh” value with CSF1R and in the assay with CSK was 0% each time.

`CCn1cnc2c(N)ncnc21` [GW345098]: the “%Inh” value in the assay with CDK4-cyclinD3 is 0%; in the assay on CDK4 it was 0%; in the assay on CDK5 it was 28%; in the assay on CDK7, 20%; in the assay on CDK8, 7%; with CDK9 it was 0%. Besides, the “%Inh” value turned out to be 25% in the assay with CDKL1; 0% with CDKL2; 0% in the assay on CDKL3; 0% in the assay on CDKL5; 12% in the assay on CHEK1; 0% in the assay with CHEK2. The “%Inh” value in the assay on CIT turned out to be 6%; in the assay on CLK1, 30%; in the assay on CLK2, 18%; with CLK3, 69%; in the assay on CLK4, 1%; with CSF1R-autoinhibited, 0%. The “%Inh” value in the assay on CSF1R and in the assay with CSK was 0% each time.

With `Cl.Oc1cccc(Nc2ccnc3cc(-c4ccncc4)ccc23)c1` [GW494601], the “%Inh” value with CDK4-cyclinD3 came to 0%; with CDK4 it was 37%; in the assay with CDK5 it was 0%; with CDK7, 10%; with CDK8 it was 36%; with CDK9, 4%. Further, the “%Inh” value in the assay on CDKL1 is recorded as 2%; in the assay on CDKL2, 2%; in the assay with CDKL3, 0%; in the assay with CDKL5, 0%; in the assay with CHEK1, 0%; in the assay on CHEK2, 42%. For the same molecule, the “%Inh” value was determined as 68% with CIT; 9% with CLK1; 0% in the assay on CLK2; 0% with CLK3; 33% with CLK4; 41% with CSF1R-autoinhibited. Further, the entries for the “%Inh” value with CSF1R and in the assay with CSK were 91.9% and 65%, respectively.

Regarding `NS(=O)(=O)CCc1cccc(Nc2nccc(-c3c(-c4cccc(NC(=O)c5c(F)cccc5F)c4)nn4ccccc34)n2)c1` [GSK336735], the “%Inh” value with CDK4-cyclinD3 was found to be 0%; in the assay on CDK4, 19%; with CDK5, 0%; in the assay with CDK7, 0%; in the assay with CDK8, 0%; in the assay on CDK9 it was 0%. The “%Inh” value in the assay with CDKL1 is 0%; in the assay on CDKL2 it was 25%; with CDKL3 it was 0%; in the assay on CDKL5, 1%; with CHEK1, 4%; in the assay on CHEK2 it was 0%. Further, the “%Inh” value in the assay on CIT worked out at 53%; in the assay with CLK1, 27%; in the assay with CLK2, 10%; with CLK3, 100%; in the assay with CLK4, 21%; in the assay on CSF1R-autoinhibited, 21%. Besides, the “%Inh” value in the assay with CSF1R is 99.7%; in the assay on CSK, 97.5%.

Regarding `Cc1cn2c(=O)cc(N3CCOCC3)nc2n1Cc1cccc(Cl)c1Cl` [GSK2334006], the “%Inh” value in the assay on CDK4-cyclinD3 was 0%; with CDK4 it was 3%; in the assay with CDK5 it was 2%; in the assay with CDK7 it was 0%; in the assay with CDK8, 15%; in the assay on CDK9, 0%. Moreover, the “%Inh” value worked out at 0% in the assay on CDKL1; 3% with CDKL2; 0% with CDKL3; 2% with CDKL5; 25% in the assay on CHEK1; 0% with CHEK2. Also, the “%Inh” value was determined as 17% in the assay on CIT; 35% in the assay on CLK1; 0% in the assay with CLK2; 11% in the assay with CLK3; 26% in the assay with CLK4; 0% in the assay on CSF1R-autoinhibited. Further, the results for the “%Inh” value in the assay with CSF1R and with CSK were 5% and 0%, respectively.

For the molecule `O=C1Cc2cc(Nc3nc(NCc4cccc(S(=O)(=O)C(F)(F)F)c4)ncc3C(F)(F)F)ccc2N1`, the “%Inh” value in the assay on CDK4-cyclinD3 is given as 0%; with CDK4, 27%; with CDK5, 14%; in the assay with CDK7, 4%; in the assay on CDK8, 3%; with CDK9 it was 10%. For the same molecule, the “%Inh” value in the assay with CDKL1 was 21%; in the assay with CDKL2 it was 4%; with CDKL3 it was 3%; with CDKL5, 18%; with CHEK1, 0%; with CHEK2, 0%. Besides, the “%Inh” value in the assay on CIT, with CLK1, with CLK2, in the assay on CLK3, with CLK4 and in the assay with CSF1R-autoinhibited was 0% throughout. Moreover, the results for the “%Inh” value with CSF1R and in the assay on CSK were 9% and 3%, respectively.

For the origin of these results see article PMC5540273 (PLoS ONE, 2017).
